Screening data deposited in PubChem by National Center for Advancing Translational Sciences (NCATS).
ELG1 repair inh – qHTS screen for small molecules that inhibit ELG1-dependent DNA repair in human embryonic kidney (HEK293T) cells expressing luciferase-tagged ELG1; 330,000 tested, 2.3% active; Potency, µM (titrated, usually from 46.1 µM), hits mostly inhibitors; HEK293T ELG1-luciferase reporter, luminescence, 16 h; DNA damage induced by 5-fluorouridine; further: nearly all actives have a fitted effect of over 55% in size
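HEK293T cells expressing luciferase-tagged ELG1 (2,000/well) received 5-Fluorouridine plus compound or DMSO for 16 hr at 37 °C. Luciferase was read by ONE-Glo luminescence after 30 min at room temperature.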
RORg inh – qHTS for inhibitors of ROR gamma transcriptional activity; Drosophila S2 Gal4-RORgamma UAS-luciferase reporter, 20 h; 310,000 tested, 5.4% active; Potency, µM (series often up to 53.6 µM), actives largely listed as inhibitors; Nuclear receptor ROR-gamma (Mus musculus), P51450; further: nearly all actives have a fitted effect of over 60% in size
Target sequence (P51450 whole entry, looked up, the tested form may be a part): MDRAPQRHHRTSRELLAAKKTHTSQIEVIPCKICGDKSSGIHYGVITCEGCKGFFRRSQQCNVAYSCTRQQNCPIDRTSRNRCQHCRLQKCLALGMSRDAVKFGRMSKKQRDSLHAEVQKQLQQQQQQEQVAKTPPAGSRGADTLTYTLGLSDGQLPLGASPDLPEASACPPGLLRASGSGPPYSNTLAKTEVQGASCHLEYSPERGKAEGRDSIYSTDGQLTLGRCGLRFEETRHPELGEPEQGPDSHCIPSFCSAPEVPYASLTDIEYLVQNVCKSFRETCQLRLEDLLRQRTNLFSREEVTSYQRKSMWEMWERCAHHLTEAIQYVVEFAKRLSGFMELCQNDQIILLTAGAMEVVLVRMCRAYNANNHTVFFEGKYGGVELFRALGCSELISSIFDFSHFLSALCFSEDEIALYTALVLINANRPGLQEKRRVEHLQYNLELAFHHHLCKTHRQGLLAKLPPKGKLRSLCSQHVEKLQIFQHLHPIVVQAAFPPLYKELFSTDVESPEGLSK
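Stably transfected Drosophila Schneider cells are the test system, with ROR gamma fused to Gal4 and luciferase under UAS control; luminescence is read after 20 hr of 700 uM copper sulfate induction at ambient temperature.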
IL-1B inflam inh – qHTS for Inhibitors of Inflammasome Signaling: IL-1-beta AlphaLISA Primary Screen. THP-1 LPS/ATP IL-1B secretion, AlphaLISA, 16 h; stronger effect = lower value. activity change, % at 57.5 µM. AID 743279, 2014. 360,000 tested, 4.7% active; in the data active means activity change below about -50%; inconclusive means mostly about -30% to -49%
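THP-1 cells pretreated 1 hr with compounds (up to 57.5 uM final), then stimulated with LPS (250 ng/mL final) plus ATP (1.25 mM final); secreted IL-1B measured by AlphaLISA after 16 hr, decreased signal indicating inhibition.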
VP16 counter – VP16 counterscreen qHTS for inhibitors of ROR gamma transcriptional activity; 310,000 tested, 3.5% active; AID 2546, 2010; Potency, µM (doses to about 53.6 µM), usual class: inhibitors; Drosophila S2 Gal4-VP16 UAS-luciferase, luminescence, 20 h;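 further: Gal4-VP16 expression switched on by copper sulfate through the metallothionein promoter; nearly all actives have a fitted effect of over 50% in size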
DT40 TDP1 no CPT – qHTS for Inhibitors of human tyrosyl-DNA phosphodiesterase 1 (TDP1): qHTS in cells in absence of CPT; DT40 Tdp1-/- hTDP1 cells, no CPT, ATP luminescence, 48 h; Potency, µM (doses to about 46.2 µM), usual class: inhibitors; 420,000 tested, 15% active; AID 686978, 2013; further: nearly all actives have a fitted effect of over 55% in size
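Seeded 400 DT40-hTDP1 cells/well (vehicle DMSO, no 20 nM CPT); pinned compounds; ≥48 hr at 37 °C; CellTiter-Glo luminescence as viability measure.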
DT40 TDP1 CPT – qHTS for Inhibitors of human tyrosyl-DNA phosphodiesterase 1 (TDP1): qHTS in cells in presence of CPT; chicken DT40 Tdp1-/-;hTDP1 cells + 20 nM CPT, ATP luminescence, 48 h; Potency, µM (highest dose often 46.2 µM), usual class: inhibitors; 420,000 tested, 12% active; AID 686979, 2013; further: nearly all actives have a fitted effect of over 55% in size
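Chicken DT40 Tdp1-/- cells complemented with human TDP1, 400 cells/well, exposed to compounds plus 20 nM camptothecin for at least 48 h at 37 C; viability read as ATP content by CellTiter-Glo luminescence.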
Of the large screens only hits and unclear results are named; the others gave an inactive call. An excerpt weighted towards active compounds, which were near 21% of everything screened. Unless noted, the call rests on the fitted dose curve; in most records, active means well fitted curve in the direction sought with a large enough effect; inconclusive means small, poorly fitted or top-dose-only effect, or another doubt; inactive means no such curve, though single readings can be large; an effect the other way counts as inactive or inconclusive.

CN(C)CC(C)(C)CNC(=O)c1cnn(-c2nccc(-c3ccc4c(c3)OCO4)n2)c1-c1ccco1	DT40 TDP1 no CPT inconclusive (no result: ELG1 repair inh, RORg inh, IL-1B inflam inh, VP16 counter)
O=C(Cn1cnc2c(OCc3ccccc3)ncnc21)NCc1ccccn1	none (no result: RORg inh, VP16 counter)
COc1cc(OC)c(NC(=O)N2CCC(CN3CCCC3)CC2)cc1Cl	none (no result: ELG1 repair inh, RORg inh, IL-1B inflam inh, VP16 counter)
CN(CCCC(=O)O)c1ccc(N=Nc2ccc([N+](=O)[O-])cc2)cc1	DT40 TDP1 no CPT inconclusive, DT40 TDP1 CPT inconclusive (no result: ELG1 repair inh, RORg inh, VP16 counter)
CCOC(=O)c1ccc(N=c2sc(C(=O)OC)cc(=O)n2Cc2ccc3c(c2)OCO3)cc1	RORg inh inconclusive, DT40 TDP1 no CPT 6.5µM, DT40 TDP1 CPT 6.5µM
Cn1cnnc1SCc1nc(N)nc(Nc2ccccc2)n1	ELG1 repair inh inconclusive
COc1ccc(C(=O)Nc2ccccc2C(=O)Nc2ccc(C(=O)O)cc2)cc1	ELG1 repair inh inconclusive, RORg inh inconclusive, VP16 counter inconclusive
CCSc1ccc(C(=O)Nc2ccc(-c3nc4ccc(C)cc4s3)cc2)cc1	DT40 TDP1 no CPT inconclusive (no result: ELG1 repair inh, RORg inh, IL-1B inflam inh, VP16 counter)
CC(NC(=O)CN1CCOCC1)c1ccccc1 (stereo unspecified)	RORg inh inconclusive
COc1ccc(-c2sc3cc(OC)ccc3c2-c2ccc(OCCN3CCCCC3)cc2)cc1	IL-1B inflam inh inconclusive, DT40 TDP1 no CPT 5.8µM, DT40 TDP1 CPT 4.6µM (no result: ELG1 repair inh, RORg inh, VP16 counter)
Cc1ccc(CNS(=O)(=O)c2ccc3c(c2)CC(C)N3C(=O)C2CCC2)cc1 (stereo unspecified)	DT40 TDP1 no CPT 21µM, DT40 TDP1 CPT inconclusive (no result: ELG1 repair inh, RORg inh, IL-1B inflam inh, VP16 counter)
O=C(Nc1c(C(=O)Nc2ccc(F)cc2)oc2ccccc12)c1cc2ccccc2o1	DT40 TDP1 no CPT 18µM, DT40 TDP1 CPT inconclusive (no result: ELG1 repair inh, RORg inh, IL-1B inflam inh, VP16 counter)
Cc1cccc(CNC(=O)CCCN2C(=O)CCn3nc(-c4cn(C)c5ccccc45)cc32)c1	DT40 TDP1 no CPT inconclusive, DT40 TDP1 CPT 23.1µM (no result: ELG1 repair inh, RORg inh, IL-1B inflam inh, VP16 counter)
COC(=O)c1c(O)cc(C(C)(C)C)n(-c2ccc(F)cc2)c1=O	none
Cc1sc2nc(CN3CCCCC3)nc(Cl)c2c1C	IL-1B inflam inh -103, DT40 TDP1 no CPT 16µM, DT40 TDP1 CPT inconclusive
Cc1ccc(NC(=O)Nc2nnc(N(C)Cc3ccccc3)s2)c(C)c1	DT40 TDP1 no CPT inconclusive (no result: ELG1 repair inh, RORg inh, IL-1B inflam inh, VP16 counter)
COc1ccccc1CNc1nc(NCc2ccc3occc3c2)c2sccc2n1	IL-1B inflam inh -100, DT40 TDP1 no CPT 21µM, DT40 TDP1 CPT 21µM (no result: ELG1 repair inh, RORg inh, VP16 counter)
O=S1(=O)CC(N2CCCC2)CN1Cc1cn(Cc2ccc(Cl)cc2)nn1 (stereo unspecified)	none (no result: ELG1 repair inh, RORg inh, VP16 counter)
C(=C1c2ccccc2-c2ccccc21)c1ccncc1	IL-1B inflam inh -78.2, DT40 TDP1 no CPT 23.1µM, DT40 TDP1 CPT inconclusive (no result: ELG1 repair inh, RORg inh, VP16 counter)
CCOc1ccc(C(C)=O)cc1N1C(=O)C2C3C=CC(O3)C2C1=O (stereo unspecified)	ELG1 repair inh inconclusive, RORg inh 6.3µM, VP16 counter 6.3µM, DT40 TDP1 no CPT 5.2µM, DT40 TDP1 CPT 6.5µM
COc1ccc(C[C@H]2CN3C(=NC[C@@H]3C(C)C)N2CCNC(=O)CCC2CCCCC2)cc1	IL-1B inflam inh -56, DT40 TDP1 no CPT 7.3µM, DT40 TDP1 CPT 8.2µM
CCn1c(=O)cc(OCC(=O)N2CCc3ccccc32)c2ccccc21	none
CCCCCCCNC(=O)C1(CC2CC(c3ccccc3)=NO2)CCN(C(=O)c2ccccc2)CC1 (stereo unspecified)	ELG1 repair inh inconclusive, DT40 TDP1 no CPT 16µM, DT40 TDP1 CPT inconclusive (no result: RORg inh, VP16 counter)
